Measurements reported in PubChem BioAssay (NCI).
About 83,000 compounds went through this panel and 20% of them were active in at least one assay; those are over-represented in the sample as a whole.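 Each cell line was grown in a 96-well plate and treated with one concentration of compound for 48 hours. Values below 10 were considered active.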 Calls of active or inactive are those of the source.

test system: OVCAR-8 ovarian; experiment: NCI-60 one-dose screen, 48 h (100 = growth as untreated, 0 = no growth, -100 = all killed); conditions: 10 µM
Description: Growth inhibition of the OVCAR-8 human tumor cell line is measured as a screen for anti-cancer activity. Cells are grown in 96 well plates and exposed to the test compound for 48 hours. Compounds are tested at a single concentration, which is 10^-5 M for most compounds. The reported endpoint is percent growth (GI% or GIPRCNT), where numbers from 0 - 100% represent growth inhibition, and numbers from -100% - 0 represent cell death. For example, a value of 40 represents 60% growth inhibition. A value of 0 means no net growth occurred over the course of the experiment. A value of -40 indicates 40% of cells at the beginning of the experiment died by the end of the experiment. A value of -100 means all cells are dead at the end of the experiment.
NCI-60 Human Tumor Cell Lines Screen was performed using the standard one-dose NCI protocol, which is described in more detail at https://dtp.cancer.gov/discovery_development/nci-60/default.htm.
Compounds with GIPRCNT values below 10 were considered active. Activity score was based on GIPRCNT using the following formula: […]
Score is 0 for GIPRCNT values of 100 or above, 50 for GIPRCNT values of 0, and 100 for GIPRCNT values of -100.

Row | SMILES | growth
1 | O=C(c1cccs1)c1ccccc1Cc1ccccc1 | 99% (inactive)
2 | COc1ccc(Nc2ncnc3c2c(SC)nn3-c2ccccc2)cc1 | 98% (inactive)
3 | FC(F)(F)c1ccc(-c2cnc(-n3cc(COCCN4CCCCC4)nn3)nc2NC2CCCCCC2)cc1 | 54.7% (inactive)
4 | O=C(CSSCC(=O)c1ccc(Cl)cc1)c1ccc(Cl)cc1 | 47.8% (inactive)
5 | Cc1ccc2oc3nc(C)c(C(=O)NCc4ccccc4)cc3c(=O)c2c1 | 92.5% (inactive)
6 | COc1cc(Cl)cc(-c2nn(-c3cccc(NC(=O)c4ccc(N5CCOCC5)c(C(F)(F)F)c4)c3)cc2-c2ccncc2)c1 | 42.1% (inactive)
7 | COc1cc(CNCCCCCCN2C(=O)c3cccc4cccc(c34)C2=O)ccc1O | 69% (inactive)
8 | CCCCCCN1C(=O)C2=C(c3ccc(Cl)cc3)Nc3c(c(C)nn3-c3ccccc3)C2c2ccccc21 (stereo not given) | 92.5% (inactive)
9 | CCCCCCCCCCCCCCCCN(C(C)c1ccccc1)S(=O)(=O)c1ccc(OC)c(N)c1 (stereo not given) | 104% (inactive)
10 | CCC(=O)N1C/C(=C/c2ccc(Br)cc2)C(=O)/C(=C/c2ccc(Br)cc2)C1 | -7.14% (active)
11 | COc1cc(-c2nnc(-c3c(-c4ccc(F)cc4)nc4ccccn34)o2)cc(OC)c1OC | 46.6% (inactive)
12 | Fc1ccc2nc(-c3nc(-c4ccccc4)n4ccccc34)[nH]c2c1 | -58.7% (active)
13 | O=C(CCCCC(=O)Nc1ccc2c(c1)/C(=C/c1ccc[nH]1)C(=O)N2)NO | 69.4% (inactive)
14 | O=[N+]([O-])c1ccc(Oc2cccnc2)c([N+](=O)[O-])c1 | 91.7% (inactive)
15 | CCOC1(OCC)OC(c2ccccc2)=C(C#N)C(/C=C\c2ccccc2)C1(OCC)OCC (stereo not given) | 86.5% (inactive)
16 | Nc1nc(N)c(NC(=O)CNc2ccc(C(=O)O)cc2)c(N)n1 | 105% (inactive)
17 | Clc1ccc(Sc2nc(NC3CC3)nc(Sc3ccc(Cl)cc3)n2)cc1 | 87.4% (inactive)
18 | COC(=O)C1(C)Cc2cc(OC(C)=O)c(OC(C)=O)cc2N1 (stereo not given) | 85.2% (inactive)
19 | COc1ccc(-c2ccc(-c3ccc(C(=N)N)cn3)o2)cc1 | 76.3% (inactive)
20 | CC/C(C)=C(\C)C(=O)O | 103% (inactive)

Row | SMILES | growth
21 | CN(C)CC(O)c1ccc2cc(Br)c3ccccc3c2c1 (stereo not given) | 79.7% (inactive)
22 | COc1cc2c(cc1OCCCCCCN1CCN(CC(=O)Nc3ccc(Cl)cc3C(=O)c3ccccc3Cl)CC1)N=CC1CCCN1C2=O (stereo not given) | -81.7% (active)
23 | COc1ccc(-c2nn(-c3cccc(NC(=O)c4ccc(N5CCOCC5)c(C(F)(F)F)c4)c3)cc2-c2ccncc2)cc1Cl | 55.3% (inactive)
24 | CC(=O)OCc1cc(-c2nc3ccccc3[nH]c2=O)nn1-c1ccc(Cl)cc1 | 95.4% (inactive)
25 | Cc1c(Cl)cccc1NC(=O)c1sc2nc3c(cc2c1N)C(=O)CCC3 | 13.5% (inactive)
26 | COc1cc(NC(=O)CCSc2nc3ccc(C)cc3c(=O)n2Cc2ccccc2)cc(OC)c1OC | 29.9% (inactive)
27 | CC(=O)n1c(-c2ccc(Cl)c(Cl)c2)cn(-c2ccc(Cl)cc2)c1=O | 20.8% (inactive)
28 | O=C(CCCCC[P+](c1ccccc1)(c1ccccc1)c1ccccc1)NC(COC(=O)C(Cl)Cl)(COC(=O)C(Cl)Cl)COC(=O)C(Cl)Cl | 95% (inactive)
29 | O=C1ON=[N+](c2ccc(Cc3ccc([N+]4=NOC(=O)C4CN4CCOCC4)cc3)cc2)C1CN1CCOCC1 (stereo not given) | 80.9% (inactive)
30 | COc1ccc2nc3ccccc3c(NCCNCC(C)O)c2c1 (stereo not given) | -2.99% (active)
31 | CCCCN(CCCC)CCCCCCCCC(O)c1cc2ccccc2c2ccccc12 (stereo not given) | 49.4% (inactive)
32 | CSc1nn(-c2ccccc2)c2ncnc(Oc3ccc(C)cc3)c12 | 50.7% (inactive)
33 | O=C1c2ccc3c4c(ccc(c24)C(=O)N1CCNCc1ccccc1)C(=O)N(CCNCc1ccccc1)C3=O | 2.34% (active)
34 | CC(C)N(CCNc1nc(C(Cl)(Cl)Cl)nc2cc(Cl)ccc12)C(C)C | -73.9% (active)
35 | CO/N=C(/C(=O)NC1C(=O)N2C(C(=O)O)=C(COC(N)=O)CSC12)c1ccco1 (stereo not given) | 108% (inactive)
36 | N#Cc1cc(-c2cc3ccccc3o2)oc1N | 4.89% (active)
37 | CC1(C)CCC(=NNC(N)=S)CC1 | 100% (inactive)
38 | COc1ccc(-c2cc(/C=C/C(=O)c3cc(OC)c(OC)c(OC)c3)[nH]n2)cc1OC | -17.1% (active)
39 | COc1ccccc1CNCCN1C(=O)c2ccc3c4c(ccc(c24)C1=O)C(=O)N(CCNCc1ccccc1OC)C3=O | -77.7% (active)
40 | Cc1ccc(-c2nc(/C=C3/C(=O)N(C)c4ccc(F)cc43)c3ccccn23)cc1 | 99.3% (inactive)
